Reference: PubChem BioAssay (NCATS)
Inconclusive results are not listed. A call without a number means that no potency is given here. The source made the active and inactive calls. Calls follow the shape of the dose curve; as a rule, active = well fitted inhibition curve with a large enough effect; inconclusive = small, poorly fitted or top-dose-only effect; inactive = no such curve, though single readings can be large or run the other way.

How the values were obtained:
[1] = test system: Zika virus NS2B-NS3 protease (linked construct); assay: Primary screen NINDS Rhodamine qHTS for Zika virus inhibitors (AID 1347160); also: nearly all actives have a fitted effect of over 55% in size
Summary of the method: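 Aprotinin served as in-plate control. Conditions: 25 nM linked NS2B-NS3, pH 8.0 Tris buffer, titrated compounds, 15 min preincubation and 15 min reaction with 1.5 microM Rhod110 substrate at room temperature.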

[2] = test system: Zika virus NS2B-NS3 protease (linked construct); assay: 384 well plate NINDS Rhodamine confirmatory qHTS for Zika virus inhibitors (AID 1347164); details: rhodamine-110 peptide substrate fluorescence;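 also: fluorescence from protease cleavage of Ac-LKRR-rhodamine 110 substrate; potency is read from the fitted curve at half-maximal effect; nearly all actives have a fitted effect of over 65% in size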
Summary of the method: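 Enzyme (final 5/30/60 nM) + cpd (DMSO), ~15 min; add Ac-LKRR-Rd 10 microM final; 25 min RT, dark; FI ex 485/em 538; normalized to no-enzyme, no-inhibitor ctrls; aprotinin intraplate ctrl.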

Compound | outcome [1] | Potency [2]
O=C1[C@H](CC[C@H](O)c2ccc(F)cc2)[C@@H](c2ccc(O)cc2)N1c1ccc(F)cc1 | inactive | –
O=C(O)C(Cc1cc(I)c(O)c(I)c1)c1ccccc1 (configuration not stated) | – | 112 µM (active)
